An excerpt weighted towards active compounds, which were near 9% of everything screened.
BAZ2B block: BAZ2B (human) inhibition. Q9UIF8. AlphaScreen BAZ2B-H3K14Ac peptide displacement. Potency, µM (series often up to 114 µM), for the others: top-dose activity change, negative = inhibition, most hits filed as inhibitors. 360,000 tested, 4.4% active; also: % is scaled to controls: 0 for no effect and ±100 for the full control effect; nearly all actives have a fitted effect of over 60% in size
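AlphaScreen displacement: compounds (up to 110uM) incubated 30 min at room temperature with a preformed 50 nM BAZ2B/50 nM biotinylated H3K14Ac peptide complex in PBS pH 7.4 with Tween-20. Donor and acceptor beads at 10 ug/mL final added, 20 min light-protected before reading.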
JMJD2A Tudor: blocks the human JMJD2A Tudor domain. O75164. AlphaScreen JMJD2A-Tudor / H3K4me3 peptide binding. Potency, µM (titrated, usually from 114 µM), without a hit: at the highest dose activity change, negative = inhibition, most hits filed as inhibitors. 390,000 tested, 4.4% active. AID 504339; also: % is scaled to controls: 0 for no effect and ±100 for the full control effect; nearly all actives have a fitted effect of over 50% in size
Target sequence (O75164 whole entry, looked up, the tested form may be a part): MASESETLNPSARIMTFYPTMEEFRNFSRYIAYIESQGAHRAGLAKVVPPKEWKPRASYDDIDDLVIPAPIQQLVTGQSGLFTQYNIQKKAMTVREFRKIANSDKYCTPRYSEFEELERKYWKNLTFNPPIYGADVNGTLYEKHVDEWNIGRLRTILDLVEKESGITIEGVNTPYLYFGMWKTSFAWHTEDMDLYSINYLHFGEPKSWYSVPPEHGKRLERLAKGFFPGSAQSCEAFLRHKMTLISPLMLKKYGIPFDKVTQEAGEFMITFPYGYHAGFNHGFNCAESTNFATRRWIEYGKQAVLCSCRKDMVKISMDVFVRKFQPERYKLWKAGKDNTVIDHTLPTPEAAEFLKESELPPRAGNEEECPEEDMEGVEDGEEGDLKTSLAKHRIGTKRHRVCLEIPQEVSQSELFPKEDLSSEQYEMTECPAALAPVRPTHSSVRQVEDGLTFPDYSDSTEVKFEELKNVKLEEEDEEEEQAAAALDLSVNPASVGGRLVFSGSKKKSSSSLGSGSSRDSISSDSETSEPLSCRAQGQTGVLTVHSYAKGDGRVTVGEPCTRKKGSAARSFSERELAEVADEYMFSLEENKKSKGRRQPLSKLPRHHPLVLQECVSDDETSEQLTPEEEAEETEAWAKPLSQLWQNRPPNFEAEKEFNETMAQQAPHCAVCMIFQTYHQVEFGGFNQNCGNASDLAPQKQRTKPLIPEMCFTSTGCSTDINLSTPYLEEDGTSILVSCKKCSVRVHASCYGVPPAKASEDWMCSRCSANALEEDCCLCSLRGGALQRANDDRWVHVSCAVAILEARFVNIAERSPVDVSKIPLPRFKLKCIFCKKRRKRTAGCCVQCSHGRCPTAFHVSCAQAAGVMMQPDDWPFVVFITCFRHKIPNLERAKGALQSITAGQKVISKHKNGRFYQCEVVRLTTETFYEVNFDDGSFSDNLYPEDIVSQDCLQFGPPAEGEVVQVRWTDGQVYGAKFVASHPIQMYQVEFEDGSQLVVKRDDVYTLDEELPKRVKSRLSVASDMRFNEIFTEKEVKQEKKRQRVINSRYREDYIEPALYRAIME
G9a inh: G9a (human) methyltransferase inhibition; Potency, µM (top dose mostly 102 µM), for the others: top-dose activity, negative = inhibition, usual class: inhibitors; Q96KQ7; G9a H3K9 monomethylation, AlphaScreen, 2 h; 350,000 tested, 8.8% active; also: % is scaled to controls: 0 for no effect and ±100 for the full control effect; nearly all actives have a fitted effect of over 75% in size
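Readings reflect AlphaScreen signal from monomethyl-H3K9 antibody detection. HMT at 20 nM; substrate b-H3K9 500 nM; cofactor SAM 20 uM; 2 h RT reaction; compounds tested as titrations in qHTS with 15 min preincubation.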
HP1b binding inh: HP1-beta chromodomain-methylated histone interaction inhibition; 390,000 tested, 0.56% active; AID 540317; P83916; Potency, µM (series often up to 114 µM), inactives show at the highest dose activity change, negative = inhibition, actives largely listed as inhibitors; AlphaScreen HP1-beta / biotin-H3K9me3 peptide binding; also: nearly all actives have a fitted effect of over 70% in size
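HP1-beta protein (50 nM final) preincubated 30 min at room temperature with biotinylated H3(1-18)K9me3 peptide (50 nM) in PBS pH 7.4, 0.01% Tween-20, then compound added for 30 min. AlphaScreen streptavidin donor/nickel chelate acceptor beads (10 ug/mL final), 30 min dark, luminescence read.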
ALOX12 inh: ALOX12 (human) lipoxygenase inhibition. P18054. purified 12hLO, xylenol orange hydroperoxide absorbance. Potency, µM (highest dose often 108 µM), without a hit: at the highest dose activity change, negative = inhibition, most hits filed as inhibitors. 580,000 tested, 1.1% active; also: % is scaled to controls: 0 for no effect and ±100 for the full control effect
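Purified human 12hLO (150 nM final) in 25 mM Hepes, 0.01% Triton X-100, pH 7.0 was preincubated 15 min at room temperature with compound. Then 40 uM arachidonic acid was added, 30 min. Hydroperoxide was read by Fe-XO absorbance ratio 573/405 nm.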
PLK1 PBD inh: blocks phosphopeptide binding to human PLK1 polo-box domain | AID 720504 | Plk1 PBD binding of FITC phosphopeptide, fluorescence polarization | Potency, µM, for inactives: max response, negative = inhibition, hits mostly inhibitors | 360,000 tested, 2.8% active; also: series mostly up to about 57 µM; % is scaled to controls: 0 for no effect and ±100 for the full control effect; nearly all actives have a fitted effect of over 65% in size
Starred values were filed as active, the others as inactive; ? = inconclusive; . = not tested or not shown; [ ] = dose if it differs, or a comment. Calls follow the shape of the dose curve; as a rule, active = well fitted curve in the direction sought with a large enough effect; inconclusive = small, poorly fitted or top-dose-only effect, or another doubt; inactive = no such curve, though single readings can be large; an effect the other way counts as inactive or inconclusive. Potency is read from the fitted curve at half-maximal effect.

SMILES	BAZ2B block	JMJD2A Tudor	G9a inh	HP1b binding inh	ALOX12 inh	PLK1 PBD inh
COc1ccc(CN2C(=O)c3ccccc3C2C(=O)NCc2cccnc2)c(OC)c1 (stereo not drawn)	-6%	-18%	-9%	22%	-16%	-2%
Cc1cccc(NC(=O)Cn2c(O)c(N=NC(=O)c3ccncc3)c3ccccc32)c1	?	4%	-10%	26%	-7%	0%
CNS(=O)(=O)c1ccc2c3c(cccc13)C(=O)N2C	-4%	13%	40%	?	8.9µM*	1%
Cc1ccccc1S(=O)(=O)Cc1ccc(C(=O)NC2CCCCC2)o1	-1%	?	3%	-1%	4%	21µM*
CCc1nc(C)c(C(=O)N2C[C@@H](CN3CCOCC3)[C@@H](CO)C2)o1	.	.	.	.	90%	.
CCOC(=O)c1c(C)n(-c2ccc(OC)cc2)c2ccc(O)c(CN(C)C)c12	-29%	-19%[11.4 µM]	?	11%	-26%	30µM*
Cc1oc(-c2ccc(Cl)cc2)nc1CN1CCCC(C(=O)NCc2ccccn2)C1 (stereo not drawn)	-28%	-24%	-5%	35%	-12%	-1%
COCc1ccc(C(=O)NCC2(N3CCCCC3)CCCCC2)cc1	79µM*	13µM*	?	5%	?	30µM*
Cc1ccc(S(=O)(=O)N(C)C)cc1NC(=O)Nc1ccccc1F	60%	-8%	50µM*	14%	0%	9%
CC(C)Oc1ccc(C(=O)N2CCCC2C(=O)O)cc1 (stereo not drawn)	5%	-11%	-5%	31%	1%	1%
O=c1cc(CN2CCc3ccccc3C2)nc2sccn12	7%	-6%	79µM*	42%	2%	-2%
COc1cccc(OCCNCc2ccccc2)c1	?	6.3µM*	7.9µM*	-3%	?	17µM*
CSc1ccc(CNCc2c(C(=O)O)c(C)n(Cc3ccc(F)cc3Cl)c2C)cc1	-33%	?	-1%[59 µM]	-2%	-13%	.
CCC(C)n1c(SCC(=O)Nc2ccccc2C(=O)OC)nc2ccsc2c1=O (stereo not drawn)	9%	-6%	6%[59 µM]	45%	-22%	.
N#Cc1nc(COc2ccccc2F)oc1NCCc1ccccc1	?	?	?	-27%	-20%	-5%
CCOC(=O)c1c(/N=C/c2cc(OC)cc([N+](=O)[O-])c2O)sc(C)c1C	50µM*	?	20µM*	?	?	-5%
COCCOC(=O)c1[nH]c2c(c1C)C(=O)C(C(=O)OC)C(C)C2 (stereo not drawn)	-3%	-17%	-3%	13%	117%	-11%
CN1CCN(c2nc3c(c(=O)[nH]c(=O)n3C)n2Cc2ccc([N+](=O)[O-])cc2)CC1	-2%	-2%	-37%	35%	0%	-6%
CCn1c(N2CCN(CC(=O)c3c[nH]c4ccccc34)CC2)nc2c1c(=O)[nH]c(=O)n2C	18%	-9%	40µM*	38%	?	2%
CCc1nnc(NC(=O)c2cc(-c3ccco3)nc3ccccc23)s1	40µM*	?	50µM*	-15%	?	?
O=C(CCn1nc(-c2ccc(Cl)cc2)ccc1=O)NCc1cccnc1	1%	-7%	-2%[59 µM]	24%	-3%	-6%
CC(C)CCc1noc(CN2CCC(C(=O)N3CCOCC3)CC2)n1	-2%	-6%	0%	36%	26%	0%
Cc1ccc(-n2ncc3c2CC(C)(C)CC3NC(=O)CCN2CCCCC2=O)cc1 (stereo not drawn)	-4%	-1%	.	3%	15%	-13%
CCCCn1c(N)c(N(CCOC)C(=O)C2CCN(S(=O)(=O)c3ccc(C)c(C)c3)CC2)c(=O)[nH]c1=O	-5%	-18%	50µM*	35%	?	-3%
CSc1ccccc1NC(=O)c1ccc([N+](=O)[O-])cc1	?	-33%	32µM*	?	?	24µM*
SMILES	BAZ2B block	JMJD2A Tudor	G9a inh	HP1b binding inh	ALOX12 inh	PLK1 PBD inh
CC(=O)c1c(C)[nH]c(C(=O)CSc2nnc(-c3ccco3)n2Cc2ccccc2)c1C	50µM*	-14%[57.1 µM]	40µM*	9%	?	-14%
CCC(=O)c1ccc(OCC(=O)Nc2cc(S(=O)(=O)N3CCCCC3)ccc2N2CCN(CC)CC2)cc1	-35%	-31%	10µM*	-9%	?	-1%
O=C(Cn1cnc2scc(-c3ccc(F)cc3)c2c1=O)N1CCOCC1	12%	0%	-4%	16%	-23%	2%
COc1ccc(S(=O)(=O)N2CCN(Cc3cccc(F)c3)CC2)cc1	.	3.2µM*	.	?	-26%	-13%
O=C(COc1cc(F)ccc1[N+](=O)[O-])Nc1ccc(N2CCCCC2)cc1	32µM*	40µM*	?	?	-33%	-1%
CCCn1c(=O)c2c(C(=O)OCC)cc(-c3ccco3)nc2n(CCC)c1=O	8%	7%	5%[59 µM]	18%	9%	-2%
O=C(c1ccc(F)cc1F)N1CCCC(c2nc(-c3ccc(F)cc3)no2)C1 (stereo not drawn)	0%	-1%	-2%	36%	?	-11%
COc1ccc(CCN2CN(S(=O)(=O)c3ccccc3)c3nc4ccccc4nc32)cc1OC	-37%	-2%	32µM*	15%	-6%	2%
CC/C(O)=C1\C(=O)CC(c2ccccc2)CC1=NCCc1c(C)[nH]c2ccc(C)cc12 (stereo not drawn)	-2%	-23%	-6%	16%	2%[57.4 µM]	-4%
COc1ccc(C(=O)Nc2ccc(-c3n[nH]c(=S)o3)cc2)cc1OC	?	?	1.6µM*	-25%	?	12µM*
O=C(Oc1ccc2c(c1)OCC2=O)c1ccccc1	-5%	-5%	-23%[12.7 µM]	23%	-6%	-7%
COc1ccc(-c2cc(CNc3nc(NC(C)C)nc4cc(-c5ccccc5)sc34)on2)cc1	.	.	.	.	45µM*	5%
COc1ccc2c(c1)C1=NN(/C(C)=C/C(C)=O)C(c3ccc(F)cc3)C1CC2 (stereo not drawn)	1%	?	-14%[59 µM]	-14%	?	2%

From PubChem BioAssay
